# An excerpt weighted towards active compounds, which were near 4.7% of everything screened.
# ATG4B inhibitor – ATG4B protease inhibitors, primary screen, biochemical, fluorescence, uHTS; Cysteine protease ATG4B (Homo sapiens), Q9Y4P1; ATG4B cleavage of LC3-PLA2, NBD-HPC fluorescence, 1 h; inhibition, % at 8.33 µM; 0.51% of 340,000 active; in the data active = inhibition above about 40%
# Target sequence (Q9Y4P1 whole entry, looked up): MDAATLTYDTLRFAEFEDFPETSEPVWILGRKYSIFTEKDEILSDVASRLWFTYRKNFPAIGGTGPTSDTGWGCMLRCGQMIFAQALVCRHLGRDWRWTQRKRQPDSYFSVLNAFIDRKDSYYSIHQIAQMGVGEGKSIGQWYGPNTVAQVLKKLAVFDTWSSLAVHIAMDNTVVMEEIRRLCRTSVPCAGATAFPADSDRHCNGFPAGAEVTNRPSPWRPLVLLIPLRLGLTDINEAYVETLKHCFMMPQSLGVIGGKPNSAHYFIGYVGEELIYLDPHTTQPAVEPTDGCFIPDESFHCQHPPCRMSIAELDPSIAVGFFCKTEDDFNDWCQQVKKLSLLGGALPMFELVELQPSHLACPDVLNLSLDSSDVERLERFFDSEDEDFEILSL
# TIM10 inh – growth inhibitors of isogenic TIM10 control yeast, primary screen, counter-screen for tim10-1 yeast inhibitor project, luminescence, uHTS | S. cerevisiae TIM10 strain growth, BacTiter-Glo luminescence, 24 h | inhibition, % at 10 µM | 1.4% of 330,000 active;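 active = inhibition of 40% or more at the single tested concentration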;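 note: wild-type TIM10 isogenic control strain grown at permissive 25 °C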
# SKKanGAS inh – S. pyogenes SKKanGAS growth inhibitors in kanamycin, primary screen, streptokinase expression inhibitor project, SKKanGAS strain, BacTiter-Glo luminescence; 6 h; inhibition, % at 7.5 µM; 1.3% of 300,000 active; AID 1662, 2009;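 active = mean replicate score, as percent of positive control median, at least 50; inconclusive = mean below 50 but one replicate at or above 50; inactive = mean and every replicate below 50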;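 note: strain carries kanamycin resistance gene driven by streptokinase promoter and grows in 40 µg/ml kanamycin; loss of luminescence reflects streptokinase promoter inhibition or plain growth inhibition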
# PfHsp90 set2 – growth inhibition of PfHsp90-expressing yeast, primary screen, antimalarial PfHsp90 inhibitor project, S. cerevisiae, BacTiter-Glo luminescence, single point, set 2; inhibition, % at 9.4 µM; 0.32% of 310,000 active; BacTiter-Glo ATP, 48 h; yeast lacking PDR1 and PDR3 efflux regulators; AID 504621, 2011;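 active = every replicate shows inhibition above about 80%, whatever the replicate mean, limit read from the data; inconclusive = mean inhibition reaches the set limit but some replicate falls short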
# tim10-1 inh – growth inhibitors of tim10-1 mutant yeast, primary screen, luminescence, uHTS. S. cerevisiae tim10-1 ts strain growth, BacTiter-Glo, 24 h. inhibition, % at 20 µM. 2.2% of 330,000 active. AID 463190, 2010;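 active = inhibition of at least 40%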;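 note: mutant grown at 25 °C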
# tim23-1 inh – growth inhibitors of tim23-1 mutant yeast, primary screen, luminescence, uHTS; S. cerevisiae tim23-1 growth, BacTiter-Glo luminescence, 24 h; inhibition, % at 20 µM; 1.3% of 330,000 active; AID 463212, 2010;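 active = growth inhibition of the mutant yeast at or above 50%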;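 note: temperature-sensitive mutant grown at 25 °C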
# tim10-1 confirm – growth inhibitors of tim10-1 mutant yeast, confirmation, single concentration, luminescence, S. cerevisiae; shares compounds with tim10-1 inh; S. cerevisiae tim10-1 ts strain growth, BacTiter-Glo, 24 h; 56% of 7,400 active; inhibition, % at 20 µM; AID 463213, 2010;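 active = inhibition of yeast growth at or above a set limit in either of two repeat tests at 20 µM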;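 note: tim10-1 mutant grown at permissive 25 °C to find synthetic lethal compounds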
# TIM10 conf – growth inhibitors of wild-type TIM10 yeast, confirmation, counter-screen for tim10-1 synthetic lethality project, single concentration, luminescence, S. cerevisiae | inhibition, % at 10 µM | 63% of 4,600 active | S. cerevisiae tim10 strain growth, BacTiter-Glo luminescence, 24 h | shares compounds with TIM10 inh;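 active = inhibition of yeast growth at or above a set limit in either of two replicates at 10 µM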; note: this counterscreen used the strain with wild-type TIM10
# tim23-1 conf – tim23-1 mutant yeast growth inhibitors, confirmation, luminescence, single concentration; AID 463218, 2010; 83% of 4,400 active; inhibition, % at 20 µM; S. cerevisiae tim23-1 growth, BacTiter-Glo luminescence, 24 h; shares compounds with tim23-1 inh;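 active = inhibition above about 39% in either of two replicate wells at 20 µM, limit read from the data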;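 note: temperature-sensitive tim23-1 mutant grown at 25 °C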
# A number is an active result; n = inactive; u = inconclusive; x = not tested or not shown.
SMILES,ATG4B inhibitor,TIM10 inh,SKKanGAS inh,PfHsp90 set2,tim10-1 inh,tim23-1 inh,tim10-1 confirm,TIM10 conf,tim23-1 conf
COc1ccc(-n2c(C)c3c(OC)cccc(=O)c3c2C)cc1,n,n,n,n,n,n,x,x,x
CCCSc1nc(-n2ncc(C#N)c2N)c2c3c(sc2n1)CCC(C)C3 (stereo not given),n,n,n,n,n,n,x,x,x
FC(F)(F)c1cccc(NC(=S)NCC2COc3ccccc3O2)c1 (stereo not given),n,48.2,n,n,65.6,n,56.1,56.5,x
CC(C)NC(=O)Nc1ccc2c(c1)CC(=O)N([C@@H](C)CO)C[C@H](C)[C@@H](CN(C)C(=O)NC1CCCCC1)O2,n,n,x,n,n,n,x,x,x
O=S(=O)(c1ccccc1F)N1CCN(Cc2cc3c(cc2Br)OCCO3)CC1,n,n,x,n,n,n,x,x,x
O=c1c(Cl)c(Cl)cnn1Cc1nnc(-c2ccccc2Br)o1,n,44,n,n,63,78,67,50,77
Cn1c(CSCc2ccccc2Cl)n[nH]c1=S,n,n,n,n,n,n,x,x,x
Cc1occc(=O)c1OCc1c(F)cccc1Cl,n,n,n,n,n,n,x,x,x
Cc1cc(N)n2ncc(-c3ccc(Cl)cc3)c2n1,n,n,n,n,53,71,41,x,21
Cc1sc(NC(=O)CCl)c(C(=O)c2ccccc2)c1C,n,46,n,n,43,52,39,n,38
Cc1ccc(Nc2cc(=O)oc3ccccc23)c(C)c1,n,n,n,n,n,n,x,x,x
Nc1nc(N)c2cc(Sc3ccc4ccccc4c3)ccc2n1,n,n,109,x,89,59,84,x,68
CCCc1[nH]c2ccc(C(=O)OC)cc2c1CCC,n,n,n,n,n,n,x,x,x
Cc1cc(Cl)ccc1N=c1ssnc1Cl,n,n,n,u,52.4,59.5,55.1,x,77.4
CC1CCCN(S(=O)(=O)c2ccc(C(=O)Nc3nnc(C4CC4)o3)cc2)C1 (stereo not given),n,n,u,x,46,53,n,x,n
COc1ccc(C)cc1NC(=O)CSCc1ccccc1C,n,n,n,n,n,n,x,x,x
CC(C)c1ccc(NC(=S)NCc2cccs2)cc1,n,45,n,n,56,n,36,42,x
COc1ccc(Br)cc1C(=O)NC(=S)Nc1ccc(CN2CCOCC2)cc1,n,n,n,n,55,51,n,x,57
COc1ccc(OC)c(C2C(C#N)=C(N)Oc3c2c(C)nn3-c2cccc(Cl)c2)c1 (stereo not given),n,44,n,x,46,51,n,n,50
CC(=NNC(=S)SCc1ccccc1)c1ccccn1,n,x,x,n,x,x,x,x,x
Cc1ccc(-c2cc(Cc3ccc(N(C)C)cc3)c(=O)[nH]n2)cc1,n,n,n,n,n,n,x,x,x
O=C(NNc1nc2ccc(Cl)cc2s1)c1cc(-c2cccs2)nc2ccccc12,n,n,88,103,50,52,35,x,54
CC(C)(C)OC(=O)N/N=C\c1ccc([N+](=O)[O-])s1,n,58,n,n,75,78,50,71,64
O=C1c2ccc(Oc3cccc([N+](=O)[O-])c3)cc2C(=O)N1c1ccccn1,n,62,n,n,46,52,54,42,65
COc1ccc(N2CC(C(=O)Nc3nnc(SCC(=O)NCc4ccco4)s3)CC2=O)cc1 (stereo not given),n,n,n,n,n,n,x,x,x
SMILES,ATG4B inhibitor,TIM10 inh,SKKanGAS inh,PfHsp90 set2,tim10-1 inh,tim23-1 inh,tim10-1 confirm,TIM10 conf,tim23-1 conf
CCC(C)Nc1nc(N)c([N+](=O)[O-])c(Nc2ccccc2OC)n1 (stereo not given),n,n,n,n,42.9,52.6,n,x,48.5
NC(=S)N/N=C/c1ccccc1OCCSc1ccc(Cl)cc1,n,56.7,n,n,43.5,54.3,31.6,n,n
O=[N+]([O-])c1cc(/C=N/Nc2nc(N3CCCCC3)nc(N3CCCCC3)n2)ccc1O,n,52,n,n,49,50,39,n,52
Cc1ccc(-c2csc(Nc3ccccn3)n2)cc1,n,n,n,n,n,n,x,x,x
Nc1cc(OC(=O)c2ccco2)nn1S(=O)(=O)c1ccc(F)cc1,n,n,n,n,n,n,x,x,x
S=C(Nc1ccc(Cl)c(Cl)c1)NC1CCN(Cc2ccccc2)CC1,n,n,n,n,n,n,x,x,x
O=c1c2c(nc(NCCO)n1CC1CCCCC1)-c1ccccc1CC21CCCC1,n,52,87,n,55,n,37,n,x
CCOC(=O)COc1c(C=O)cc(Br)cc1OC,n,65,n,x,45,61,36,53,75
CCOc1ccc(OCC)c(S(=O)(=O)n2ccnc2C)c1,n,n,n,n,n,n,x,x,x
CCC1=NNC(=O)C(CC(=O)Nc2ccccc2)c2cc(OC)c(OC)cc21 (stereo not given),n,n,n,n,n,n,x,x,x
O=C(COc1ccc(Cl)cc1Cl)NNC(=S)NCc1ccco1,n,49.7,n,n,46.1,n,37.0,39.8,x
CNC(=O)c1c(NC(=O)C2=COCCO2)sc2c1CCC(C)C2 (stereo not given),n,n,x,n,51,56,n,x,50
O=C(/C=C/c1ccc[nH]1)c1ccccc1,n,n,n,n,n,n,x,x,x
CCOc1c(Br)cc(C(N)=O)cc1OC,n,n,n,n,n,n,x,x,x
Cn1c(CN2CCCC2)nc2cc(NS(=O)(=O)c3ccccc3)ccc21,n,n,n,n,n,n,x,x,x
CCC1(C(=O)OC)NC(c2ccco2)C2C(=O)N(c3ccccc3)C(=O)C21 (stereo not given),n,n,n,x,n,n,x,x,x
COc1ccc(OC)c(C(c2nnnn2CCc2ccccc2)N2CCN(c3ccccc3)CC2)c1 (stereo not given),n,n,n,n,n,n,x,x,x
CCC(C)n1c(-c2ccco2)nc2nc3ccccc3nc21 (stereo not given),x,46,n,x,n,n,x,n,x
COC1=CC(=O)C=C(OC)C1=O,n,x,x,n,x,x,x,x,x
COc1nc(N(C)S(=O)(=O)c2ccc(C)cc2)nc(C)c1Cl,n,n,x,n,n,n,x,x,x

# High-throughput results deposited in PubChem by several laboratories.
